# Results from PubChem BioAssay (EPA / NIEHS).
# Results filed as inconclusive are left out. The source made the active and inactive calls. The calls were made as follows: active = hit-call score of the fitted dose curve at least 0.9, where 1 is the maximum; inconclusive = response in the unintended direction; inactive = score below 0.9.
# Experiments:
# [1] = molecular target: Tyrosine-protein phosphatase non-receptor type 11 (Homo sapiens) (UniProt Q06124); assay: NVS_ENZ_hPTPN11: NovaScreen (NVS) Enzymatic Assay for human Protein Tyrosine Phosphatase Non-receptor Type 11 (PTPN11) (AID 2283202)
# Chain of Tyrosine-protein phosphatase non-receptor type 11 (Homo sapiens) (Q06124 whole entry, looked up): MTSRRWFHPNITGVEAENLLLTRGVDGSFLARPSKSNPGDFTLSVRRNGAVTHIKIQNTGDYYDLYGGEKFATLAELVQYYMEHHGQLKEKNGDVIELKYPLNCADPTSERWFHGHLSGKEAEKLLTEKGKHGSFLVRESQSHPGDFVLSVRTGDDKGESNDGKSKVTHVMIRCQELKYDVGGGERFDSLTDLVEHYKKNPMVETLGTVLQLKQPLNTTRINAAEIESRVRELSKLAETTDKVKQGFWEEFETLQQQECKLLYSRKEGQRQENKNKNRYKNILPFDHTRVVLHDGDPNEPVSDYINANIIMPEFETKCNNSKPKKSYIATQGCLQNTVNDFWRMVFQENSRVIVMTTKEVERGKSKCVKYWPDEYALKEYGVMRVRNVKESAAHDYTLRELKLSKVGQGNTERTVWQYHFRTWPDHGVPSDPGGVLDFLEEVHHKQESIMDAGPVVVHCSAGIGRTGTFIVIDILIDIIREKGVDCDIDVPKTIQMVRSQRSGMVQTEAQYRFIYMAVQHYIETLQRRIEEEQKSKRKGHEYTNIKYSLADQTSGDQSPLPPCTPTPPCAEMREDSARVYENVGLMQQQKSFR
# In short: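 Compounds first tested in duplicate at 25 uM; those reaching ~30% inhibition rerun in singleton concentration-response, top 50 uM. Phosphatase activity measured after 0.5 h by fluorescence with mobility-shift separation, relative to DMSO.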
# [2] = molecular target: human Protein Tyrosine Phosphatase Non-receptor Type 6 (PTPN6), PTPN6 (gene 5777) (UniProt P29350); assay: NVS_ENZ_hPTPN6: NovaScreen (NVS) Enzymatic Assay for human Protein Tyrosine Phosphatase Non-receptor Type 6 (PTPN6) (AID 2283210)
# Chain of human Protein Tyrosine Phosphatase Non-receptor Type 6 (PTPN6), PTPN6 (gene 5777) (P29350 whole entry, looked up): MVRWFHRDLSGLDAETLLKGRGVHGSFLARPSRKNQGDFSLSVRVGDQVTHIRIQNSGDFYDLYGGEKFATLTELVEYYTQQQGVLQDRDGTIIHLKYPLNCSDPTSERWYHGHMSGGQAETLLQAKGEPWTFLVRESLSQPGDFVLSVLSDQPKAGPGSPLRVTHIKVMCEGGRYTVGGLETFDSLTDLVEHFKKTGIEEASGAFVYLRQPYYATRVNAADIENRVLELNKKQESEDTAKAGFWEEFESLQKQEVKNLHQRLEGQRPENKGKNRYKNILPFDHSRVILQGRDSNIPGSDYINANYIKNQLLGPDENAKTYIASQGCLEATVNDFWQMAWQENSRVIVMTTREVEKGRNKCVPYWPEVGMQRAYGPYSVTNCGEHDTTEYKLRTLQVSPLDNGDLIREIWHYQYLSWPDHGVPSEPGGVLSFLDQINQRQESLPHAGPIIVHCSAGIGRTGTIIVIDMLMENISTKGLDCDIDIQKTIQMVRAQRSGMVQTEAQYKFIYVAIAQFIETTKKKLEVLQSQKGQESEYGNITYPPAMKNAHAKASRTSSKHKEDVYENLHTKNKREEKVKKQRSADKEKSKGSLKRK
# In short: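 Recombinant human PTPN6 from SF9 cells, enzyme activity followed by fluorescence after mobility-shift separation of substrate and product at 1.33 h. Chemicals first tested at a single 25 uM in duplicate, then confirmed across concentration series; loss of signal relative to DMSO.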
# [3] = molecular target: human Protein Tyrosine Phosphatase Receptor Type B (PTPRB), PTPRB (gene 5787) (UniProt P23467); assay: NVS_ENZ_hPTPRB: NovaScreen (NVS) Enzymatic Assay for human Protein Tyrosine Phosphatase Receptor Type B (PTPRB) (AID 2283211)
# Chain of human Protein Tyrosine Phosphatase Receptor Type B (PTPRB), PTPRB (gene 5787) (P23467 whole entry, looked up): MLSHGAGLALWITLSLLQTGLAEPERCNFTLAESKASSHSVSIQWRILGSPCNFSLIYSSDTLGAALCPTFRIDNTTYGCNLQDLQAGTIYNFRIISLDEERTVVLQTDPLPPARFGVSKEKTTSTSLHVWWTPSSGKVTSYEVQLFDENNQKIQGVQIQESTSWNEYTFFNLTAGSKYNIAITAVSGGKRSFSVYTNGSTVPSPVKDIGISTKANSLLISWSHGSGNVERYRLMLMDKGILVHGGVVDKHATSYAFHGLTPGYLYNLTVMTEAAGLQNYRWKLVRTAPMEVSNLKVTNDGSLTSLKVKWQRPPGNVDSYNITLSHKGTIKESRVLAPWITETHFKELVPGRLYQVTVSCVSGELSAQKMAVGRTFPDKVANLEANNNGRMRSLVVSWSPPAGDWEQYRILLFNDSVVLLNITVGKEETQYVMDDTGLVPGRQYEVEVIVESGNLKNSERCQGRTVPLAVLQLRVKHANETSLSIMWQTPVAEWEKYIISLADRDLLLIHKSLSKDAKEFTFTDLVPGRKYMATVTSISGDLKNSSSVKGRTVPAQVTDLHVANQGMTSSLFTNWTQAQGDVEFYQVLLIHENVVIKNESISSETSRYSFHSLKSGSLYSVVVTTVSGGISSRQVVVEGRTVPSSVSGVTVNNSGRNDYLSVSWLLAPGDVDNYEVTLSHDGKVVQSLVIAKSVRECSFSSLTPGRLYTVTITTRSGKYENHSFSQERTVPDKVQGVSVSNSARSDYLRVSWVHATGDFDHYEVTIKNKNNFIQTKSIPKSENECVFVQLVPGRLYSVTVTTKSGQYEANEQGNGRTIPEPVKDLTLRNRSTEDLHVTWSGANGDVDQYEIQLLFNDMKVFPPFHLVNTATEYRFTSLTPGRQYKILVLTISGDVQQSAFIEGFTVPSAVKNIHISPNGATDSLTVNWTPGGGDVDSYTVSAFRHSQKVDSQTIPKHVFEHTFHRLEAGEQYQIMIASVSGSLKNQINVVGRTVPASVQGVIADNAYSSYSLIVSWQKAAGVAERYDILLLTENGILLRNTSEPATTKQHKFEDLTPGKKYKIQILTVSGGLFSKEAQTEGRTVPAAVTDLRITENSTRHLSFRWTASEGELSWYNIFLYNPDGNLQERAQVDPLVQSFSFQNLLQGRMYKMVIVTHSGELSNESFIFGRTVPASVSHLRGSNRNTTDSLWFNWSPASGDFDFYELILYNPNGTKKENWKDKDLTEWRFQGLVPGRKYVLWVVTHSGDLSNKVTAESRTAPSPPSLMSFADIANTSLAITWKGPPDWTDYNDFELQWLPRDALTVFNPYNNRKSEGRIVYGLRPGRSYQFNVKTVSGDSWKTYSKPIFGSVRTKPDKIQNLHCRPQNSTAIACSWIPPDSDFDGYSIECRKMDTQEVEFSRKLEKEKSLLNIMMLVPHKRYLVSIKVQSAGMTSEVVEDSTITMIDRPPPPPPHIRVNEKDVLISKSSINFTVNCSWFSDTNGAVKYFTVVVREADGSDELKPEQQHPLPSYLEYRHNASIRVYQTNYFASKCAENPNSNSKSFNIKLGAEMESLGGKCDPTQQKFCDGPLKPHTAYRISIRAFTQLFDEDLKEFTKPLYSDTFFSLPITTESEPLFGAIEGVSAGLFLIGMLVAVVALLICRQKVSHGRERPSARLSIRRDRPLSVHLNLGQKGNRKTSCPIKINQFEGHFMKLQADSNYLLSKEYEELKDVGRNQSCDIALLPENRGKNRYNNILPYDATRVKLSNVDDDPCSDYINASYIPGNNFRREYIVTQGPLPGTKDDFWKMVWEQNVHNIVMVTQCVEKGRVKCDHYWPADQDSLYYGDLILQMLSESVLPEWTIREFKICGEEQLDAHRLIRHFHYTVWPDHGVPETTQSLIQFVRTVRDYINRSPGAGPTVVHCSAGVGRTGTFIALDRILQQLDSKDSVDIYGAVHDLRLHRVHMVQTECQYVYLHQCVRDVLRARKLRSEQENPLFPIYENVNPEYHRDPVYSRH
# In short: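 Recombinant human PTPRB with a fluorescent substrate, product separated by electrophoretic mobility shift; read 1 h after dosing. Primary screen in duplicate at 25 uM; actives then retested in concentration series; loss of signal versus DMSO.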
compound,measurement,setting,value
CCCCCCCCCCCCc1ccccc1S(=O)(=O)O,AC50,[1],13.3 µM (active)
same,AC50,[2],13.4 µM (active)
same,AC50,[3],25 µM (active)
ClC1=C(Cl)C(Cl)(Cl)C(Cl)=C1Cl,outcome,[1],inactive
COc1ccc([N+](=O)[O-])cc1N,outcome,[2],inactive
COCC(C)OCC(C)O (stereo unspecified),outcome,[3],inactive
